{
  "source": "PubChem BioAssay AID372",
  "about": "(MTDP, 2006)",
  "note": "Screen size: about 100,000 compounds; about 770 (0.77%) were called active. Rule as the data show it: active = inhibition above about 50%; inactive = the rest. The full list was thinned out, with actives kept by preference.",
  "data": [
    {"biological_target": "Gag-Pol polyprotein (Human immunodeficiency virus type 1 group M subtype B (isolate HXB2)) (UniProt P04585)", "test": "RNase H inhibition, HIV 1 Gag Pol polyprotein, FRET biochemical assay, screening (AID 372)", "details": "HIV-1 RT RNase H, FRET RNA/DNA substrate fluorescence; at 10 µM; hits give high values", "values": [
      {"smiles": "CCOC(=O)c1c(NC(=O)c2cc(-c3ccccc3)nc3ccccc23)sc(C(N)=O)c1C", "inhibition": "24% (inactive)"},
      {"smiles": "Clc1cc(-c2ccccc2)nc(-c2ccccc2)n1", "inhibition": "24% (inactive)"},
      {"smiles": "COc1cc(C(=O)Nc2ccc(NC(=O)c3ccccc3)cc2)cc(OC)c1OC", "inhibition": "10% (inactive)"},
      {"smiles": "COC(=O)c1c(N)sc(C(=O)Nc2ccc(C)cc2)c1C", "inhibition": "0% (inactive)"},
      {"smiles": "CCOC(=O)c1sc(NC(=O)/C=C/c2cccc([N+](=O)[O-])c2)nc1C", "inhibition": "6% (inactive)"},
      {"smiles": "COc1ccc(-c2nc3ccc(Cc4ccc5nc(-c6ccc(OC)cc6)c(-c6ccc(OC)cc6)nc5c4)cc3nc2-c2ccc(OC)cc2)cc1", "inhibition": "55% (active)"},
      {"smiles": "CC(/C=C(\\NC(=O)c1ccccc1)C(=O)N/N=C/c1cccc([N+](=O)[O-])c1)=C\\c1ccccc1", "inhibition": "6% (inactive)"},
      {"smiles": "c1cc2ccc3ccc(CN4CCOCC4)c4ccc(c1)c2c34", "inhibition": "0% (inactive)"},
      {"smiles": "O=C(N/N=C/c1ccc(-c2ccc(Cl)cc2Cl)o1)c1ccccc1", "inhibition": "15% (inactive)"},
      {"smiles": "O=C(Nc1ccc2ccccc2c1)C1CCCCC1", "inhibition": "2% (inactive)"},
      {"smiles": "COc1cc(OC)c(/C=C2\\C(=O)NC(=S)N(c3cccc(Cl)c3)C2=O)cc1Br", "inhibition": "9% (inactive)"},
      {"smiles": "O=C(N/N=C/c1ccc(F)cc1)c1cc(-c2ccc3ccccc3c2)n[nH]1", "inhibition": "17% (inactive)"},
      {"smiles": "COc1ccc(C(=O)NC(=S)Nc2ccc(-c3nc4ccccc4o3)cc2)cc1Br", "inhibition": "20% (inactive)"},
      {"smiles": "COc1ccc(/C=C2\\SC(=O)N(c3c(C)n(C)n(-c4ccccc4)c3=O)C2=O)cc1", "inhibition": "0% (inactive)"},
      {"smiles": "Cc1cccc(NC(=O)/C(C#N)=C\\c2cc(C)n(-c3ccc(C)c(C)c3)c2C)c1", "inhibition": "10% (inactive)"},
      {"smiles": "COc1ccc(NC(=O)C(=O)NCc2ccc(Cl)cc2)cc1", "inhibition": "52% (active)"},
      {"smiles": "CC(C)c1cc(C(C)C)c(S(=O)(=O)NNC(=O)c2ccncc2)c(C(C)C)c1", "inhibition": "1% (inactive)"},
      {"smiles": "CCOc1ccc(C(=O)NCc2ccco2)cc1OCC", "inhibition": "50% (active)"},
      {"smiles": "Nc1c(Cl)cc2c(c1Oc1ccccc1)C(=O)c1ccccc1C2=O", "inhibition": "8% (inactive)"},
      {"smiles": "COc1cc(/C=N/N2C(=O)C3C4C=CC(CC4)C3C2=O)cc(I)c1O", "note": "(stereo not given)", "inhibition": "0% (inactive)"},
      {"smiles": "Nc1c(S(=O)(=O)O)cc(S(=O)(=O)O)c2cccc(O)c12", "inhibition": "23% (inactive)"},
      {"smiles": "COc1ccc(C(=O)Nc2ccc(NC(C)=O)cc2)cc1[N+](=O)[O-]", "inhibition": "5% (inactive)"},
      {"smiles": "CC(=O)N(C)c1ccc(NC(=O)/C=C/c2cccc3ccccc23)cc1", "inhibition": "53% (active)"},
      {"smiles": "Cc1ccc(N2C(=O)C(=Cc3ccc(O)cc3)C(=O)N(c3ccc(C)cc3)C2=S)cc1", "inhibition": "56% (active)"},
      {"smiles": "COc1ccc([N+](=O)[O-])cc1N(CC(O)CN1CCCCC1)S(=O)(=O)c1ccc(C)cc1", "note": "(stereo not given)", "inhibition": "12% (inactive)"},
      {"smiles": "COc1ccccc1NC(=O)c1ccc(-c2ccc([N+](=O)[O-])cc2OC)o1", "inhibition": "30% (inactive)"},
      {"smiles": "CCCCNCCCCCCOc1ccc(Cl)cc1Cl", "inhibition": "10% (inactive)"},
      {"smiles": "O=C(Cn1c(NCCO)nc2ccccc21)c1cccc(Br)c1", "inhibition": "3% (inactive)"},
      {"smiles": "COc1ccc(C(=O)Nc2ccc(-c3nc4cc(C)c(C)cc4o3)cc2)cc1Cl", "inhibition": "51% (active)"},
      {"smiles": "COc1ccc(-c2nc3cc(NC(=O)c4ccc(F)cc4)ccc3o2)cc1Cl", "inhibition": "13% (inactive)"},
      {"smiles": "CCOC(=O)c1cnn2c(C(F)(F)F)c3c(nc12)-c1ccccc1CC3", "inhibition": "7% (inactive)"},
      {"smiles": "O=C1NC(=S)N(c2cccc(Cl)c2Cl)C(=O)/C1=C/c1ccc(I)o1", "inhibition": "45% (inactive)"},
      {"smiles": "CNC(=S)N/N=C/c1cccc(OCc2ccccc2F)c1", "inhibition": "52% (active)"},
      {"smiles": "COc1ccccc1/C=C/C(=O)c1c(-c2ccccc2)c2cc(Cl)ccc2[nH]c1=O", "inhibition": "60% (active)"},
      {"smiles": "O=c1cc2oc3cc(O)c(O)cc3c(-c3ccccc3[N+](=O)[O-])c-2cc1O", "inhibition": "69% (active)"},
      {"smiles": "CC(=O)N1c2ccccc2C(C)=CC1(C)C", "inhibition": "3% (inactive)"},
      {"smiles": "NC(=O)c1cnn2c1NC(c1ccco1)CC2C(F)(F)F", "note": "(stereo not given)", "inhibition": "0% (inactive)"},
      {"smiles": "Cc1cc(OCC(=O)Nc2ccccn2)cc(C)c1Cl", "inhibition": "2% (inactive)"},
      {"smiles": "O=C1N=c2ccc(Br)cc2=C1c1sc(=S)n(-c2ccc(Br)cc2)c1O", "inhibition": "15% (inactive)"},
      {"smiles": "CCN1C(=O)/C(=C2\\SC(=S)N(c3ccc(Br)cc3)C2=O)c2ccccc21", "inhibition": "57% (active)"},
      {"smiles": "Cc1cccc(N2CCN(C(=O)c3c(-c4ccccc4Cl)noc3C)CC2)c1C", "inhibition": "9% (inactive)"},
      {"smiles": "CC(=O)OCCNc1ccc2noc3c2c1C(=O)c1ccccc1-3", "inhibition": "0% (inactive)"},
      {"smiles": "COc1ccccc1CC(=O)Nc1ccc(C)c(Cl)c1", "inhibition": "5% (inactive)"},
      {"smiles": "CC(=O)NC(NC(=S)Nc1sc2c(c1C#N)CCCC2)C(Cl)(Cl)Cl", "note": "(stereo not given)", "inhibition": "20% (inactive)"},
      {"smiles": "O=S(=O)(Nc1ccccc1C(F)(F)F)c1ccccc1", "inhibition": "4% (inactive)"},
      {"smiles": "Cc1cc(C=C2C(=O)NC(=S)NC2=O)c(C)n1-c1cccc(Cl)c1", "inhibition": "28% (inactive)"},
      {"smiles": "Cc1cc(I)ccc1NC(=O)c1ccccc1F", "inhibition": "8% (inactive)"},
      {"smiles": "Cc1c(NC(=S)NC(=O)/C=C/c2ccccc2)cccc1-c1nc2ncccc2o1", "inhibition": "52% (active)"},
      {"smiles": "COc1cc(OC)cc(C(=O)Nc2ccc(N3CCN(C(=O)c4ccccc4)CC3)cc2)c1", "inhibition": "31% (inactive)"},
      {"smiles": "Cc1cc2nn(-c3ccccc3)nc2cc1NC(=O)/C=C/c1ccccc1", "inhibition": "12% (inactive)"},
      {"smiles": "COC(=O)C1=C(C)NC2=C(C(=O)CC(c3ccccc3)C2)C1c1cc(Br)c(O)c(OC)c1", "note": "(stereo not given)", "inhibition": "15% (inactive)"},
      {"smiles": "Cc1cccc(NC(=O)Nc2ccc(-c3nc4ccccc4s3)cc2)c1", "inhibition": "50% (active)"},
      {"smiles": "O=c1[nH]c(=S)n(-c2ccccc2)c(O)c1/C=C1\\C=Nc2ccccc21", "inhibition": "56% (active)"},
      {"smiles": "CN1C(=O)S/C(=C/c2ccc(OCc3ccccc3C#N)c(Br)c2)C1=O", "inhibition": "39% (inactive)"},
      {"smiles": "COc1ccc2ccccc2c1/C=C1\\C(=O)NC(=O)N(Cc2ccccc2)C1=O", "inhibition": "40% (inactive)"},
      {"smiles": "Cc1ccc(OCCCNC(C)(C)C)c(C)c1", "inhibition": "10% (inactive)"},
      {"smiles": "CCN(CC)c1ccc(C(=O)Nc2cc(Cl)cc(Cl)c2)cc1", "inhibition": "20% (inactive)"},
      {"smiles": "O=C1OC(c2sc3ccccc3c2Cl)=N/C1=C/c1ccc(F)cc1", "inhibition": "1% (inactive)"},
      {"smiles": "CCOC(=O)c1ccc(NC(=O)c2ccc([N+](=O)[O-])o2)cc1", "inhibition": "50% (active)"},
      {"smiles": "COc1cc(/C=C2\\SC(=Nc3ccc(C)c(Cl)c3)NC2=O)cc(OC)c1OC", "inhibition": "21% (inactive)"},
      {"smiles": "O=C(N/N=C/c1ccc(Cl)cc1Cl)c1cc(O)cc(O)c1", "inhibition": "6% (inactive)"},
      {"smiles": "CCC(=O)Nc1ccc(NC(=O)COc2ccc(Cl)cc2Cl)cc1", "inhibition": "27% (inactive)"},
      {"smiles": "O=C(Nc1ncccc1Cl)C1CCCO1", "note": "(stereo not given)", "inhibition": "18% (inactive)"},
      {"smiles": "O=C(/C=C/c1ccco1)Nc1cccc(-c2nc3ccccc3o2)c1", "inhibition": "10% (inactive)"},
      {"smiles": "Cc1ccc(C(=O)O)cc1-n1c(C)ccc1C", "inhibition": "19% (inactive)"},
      {"smiles": "CC1=NN(c2ccc(C)cc2)C(=O)/C1=C\\c1ccc2c(c1)OCO2", "inhibition": "2% (inactive)"},
      {"smiles": "CCN1C(=O)/C(=C\\c2ccc(O)c(O)c2)SC1=S", "inhibition": "81% (active)"},
      {"smiles": "CCOc1ccc(/C=C2\\SC(=S)N(Cc3ccccc3)C2=O)c(OCC)c1", "inhibition": "12% (inactive)"},
      {"smiles": "COc1ccc(/C=N/NC(=O)c2ccn[nH]2)cc1COc1ccc(Cl)cc1Cl", "inhibition": "5% (inactive)"},
      {"smiles": "O=C(Nc1ccc2nn(-c3ccccc3)nc2c1)c1ccc([N+](=O)[O-])cc1", "inhibition": "12% (inactive)"},
      {"smiles": "NC(=O)N=Nc1c(O)[nH]c2ccc(I)cc12", "inhibition": "5% (inactive)"},
      {"smiles": "CC1=NN(c2ccc(S(N)(=O)=O)cc2)C(=O)/C1=C\\c1ccc(-c2ccc(Cl)c(C(=O)OC(C)C)c2)o1", "inhibition": "59% (active)"},
      {"smiles": "Cc1cc2nn(-c3ccc(Cl)cc3)nc2cc1NC(=O)c1ccc([N+](=O)[O-])cc1Cl", "inhibition": "50% (active)"},
      {"smiles": "COc1ccc(CC(=O)Nc2ccc(Cl)cc2C)cc1OC", "inhibition": "0% (inactive)"},
      {"smiles": "C=CCn1c(CCCN2C(=O)c3cccc4cccc(c34)C2=O)nnc1SC/C=C/c1ccccc1", "inhibition": "8% (inactive)"},
      {"smiles": "Cc1ccc(C)c(N(CC(=O)Nc2c(C)n(C)n(-c3ccccc3)c2=O)S(=O)(=O)c2ccccc2)c1", "inhibition": "3% (inactive)"},
      {"smiles": "O=C(CN1C(=O)c2cccc3cccc(c23)C1=O)NCc1ccc2c(c1)OCO2", "inhibition": "5% (inactive)"},
      {"smiles": "CCN(CC)c1ccc(/C=C2\\C(=O)N(c3nc(-c4ccc(Cl)cc4)cs3)N=C2c2ccccc2)cc1", "inhibition": "8% (inactive)"},
      {"smiles": "Cc1ccccc1N=C(NOCc1ccc(Cl)cc1Cl)c1nonc1N", "inhibition": "13% (inactive)"},
      {"smiles": "COc1cc(C=C2C(=O)NC(=O)NC2=O)ccc1OCc1c(C)no[n+]1[O-]", "inhibition": "6% (inactive)"},
      {"smiles": "Cc1sc2nc(SCC(=O)NCCO)[nH]c(=O)c2c1C", "inhibition": "2% (inactive)"},
      {"smiles": "COC(=O)/C=C1\\SC(=Nc2ccccc2)NC1=O", "inhibition": "6% (inactive)"},
      {"smiles": "CCc1cc(CC)c(Cc2c(CC)cc(CC)c(/C=N/NC(N)=O)c2CC)c(CC)c1/C=N/NC(N)=O", "inhibition": "50% (active)"},
      {"smiles": "Oc1c(Cl)cc(Cl)cc1C=Nc1ccc(-c2nc3ccccc3[nH]2)cc1", "inhibition": "0% (inactive)"},
      {"smiles": "CCOC(=O)c1c(N)sc2c1CCc1ccccc1-2", "inhibition": "51% (active)"},
      {"smiles": "Cc1nn(S(=O)(=O)c2ccc([N+](=O)[O-])cc2)c(C)c1Sc1ccc([N+](=O)[O-])cc1", "inhibition": "18% (inactive)"},
      {"smiles": "COc1cccc(OCCCCOc2ncnc3ccccc23)c1", "inhibition": "10% (inactive)"},
      {"smiles": "CCOC(=O)c1ccc(Nc2cc(-c3ccccc3)ncn2)cc1", "inhibition": "18% (inactive)"},
      {"smiles": "OC1CC(c2ccccc2)NC2(CCCCC2)C1", "note": "(stereo not given)", "inhibition": "2% (inactive)"},
      {"smiles": "CCc1ccc2[nH]c3nc(NN)nnc3c2c1", "inhibition": "5% (inactive)"}
    ]}
  ]
}
